Among the data in ChEMBL document CHEMBL4513216, “Probing the Open Global Health Chemical Diversity Library for Multistage-Active Starting Points for Next-Generation Antimalarials” (ACS Infect Dis, 2020) are INHIBITION values, retold here.

Structures are written as SMILES. Among all 69,000 compounds or so, about 8,600 (12%) showed an effect of 50% or more. This excerpt belongs to a sample that is enriched for strong results.

The test system of the assay is Plasmodium berghei. Description: Screen against P. berghei liver stage (PbLuc), transformed with Luciferase, at 10uM. It counts as functional, HepG2. The note with it: tested at 10 uM.
With `CC(C)C(=O)Nc1cc(C(=O)NC2CC(C)(C)NC(C)(C)C2)nn1C`, the INHIBITION is reported as 44.6%.
`CN(CCSc1ccccc1)C(=O)C(c1cccnc1)N1CCOCC1` (stereo not given): the INHIBITION turned out to be 19.4%.
Then `Cc1ccc(C2CCCN2S(=O)(=O)N(C)Cc2nccn2C)o1` (stereo not given), with 40.8%; and `CC(Cn1ccnc1)NC(=O)NCCN1CCCCCC1=O` (stereo not given), with 5.29%; and `CCCc1cc(=O)n(CC(N)=O)c(-n2nc(C)cc2C)n1`, with 81.3%.
Then `CC(C)(C)c1nc(CN(Cc2ccccc2Cl)C2CCCC2)no1`, with 9.35%; and `O=C(NCC(CO)Cc1ccc(Cl)cc1)c1ccncc1Cl` (stereo not given), with 5.21%.
Under `C(=C\c1ccc(CN2CCCC2)cn1)/c1ccccc1` stands 84.2%; under `CS(=O)(=O)c1ccc(CN2CCCCC2c2ccc(F)cc2)cc1` (stereo not given), 32.8%.
For the compound `Cc1nc(NC(=O)CCc2c(C)nc3cc(O)nn3c2C)sc1C`, the INHIBITION was -14.7%.
Under `Cc1cnc(NC(C)Cc2cnccn2)nc1N(C)C` (stereo not given) stands 0.705%.
Then `COc1ccccc1OC1CN(C(=O)c2c(C)nc3ccc(C)cn23)C1`, with 86.8%; and `Cc1cc(NC2CCc3nc(C)nn3C2)n2ncnc2n1` (stereo not given), with -12.5%.
Under `COc1ccc(CN(C)[C@@H]2CN(C(=O)c3cnn(C)c3)C[C@H]2O)cc1` stands 2.71%.
On to `c1ccc(COC[C@H]2CCC[C@@]23CNCCO3)nc1`, for which the INHIBITION is recorded as 62.9%.
Then `Cn1cc(C2COC3(CCN(C(=O)c4ccc(F)cc4)CC3)C2)cn1` (stereo not given), with 18.2%; and `CO[C@H]1CCN(S(=O)(=O)N(C)C)[C@@H]2CN(Cc3cccnc3)C[C@H]12`, with -18.5%; and `Fc1ccccc1Oc1nccnc1C1CCN(C2CCOCC2)CC1`, with 25.8%.
Then `CN(C)CCO[C@H]1CN(Cc2ccc3c(c2)OCO3)[C@@H]2COC[C@H]12`, with 33%; and `Cc1cc(C(=O)N2CCC(n3nc(C)cc3C)C2)c2ccc(F)cc2n1` (stereo not given), with 37.3%; and `CC(=O)N1CCc2c(nc(N(C)C)nc2NCCc2cccs2)C1`, with 63.8%.
Then `CCOCC1CN(Cc2cnn(C)c2)Cc2ncn(CC3CC3)c21` (stereo not given), with 33%; and `CCOc1ccc(NC(=O)N2CCNC(=O)C2)c(C(F)(F)F)c1`, with 40.2%.
For `NCC1CCC(c2c(C(N)=O)sc3ccccc23)CC1` (stereo not given), the INHIBITION is 14.6%.
Then `CC(=O)NCCNC(=O)c1cccc(Cn2nc(C)cc2C)c1`, with -18.9%; and `O=C(COC1CCCCC1)NS(=O)(=O)c1ccc2c(c1)OCCCO2`, with 10%; and `CN1C[C@@H](c2cccc(F)c2)[C@H]2[C@H]1CCCCCN2C(=O)C1CC1`, with 12.2535%.
Then `CC(=O)N1CCN(C(=O)Cc2cnc(-c3c(Cl)cccc3Cl)s2)CC1`, with 13.8%; and `CCc1cc(-c2cc[nH]n2)nc(N2CCCC2)n1`, with 14.6%; and `Cc1cc(C)n(CC(C)NCc2cnc3c(C)cccn23)n1` (stereo not given), with 60.4%.
Then `O=C(CC1CCCCC1)N1CCN(C(=O)NCc2ccccn2)CC1`, with 12.7%; and `CN(C)C(CNC(=O)c1ccnc(-n2cncn2)c1)c1ccccc1` (stereo not given), with 9.34%; and `CC(C)(C)CC(=O)NC(C)(C(N)=O)c1cccc(Cl)c1` (stereo not given), with 74.5%.
With `COc1cccc(-c2n[nH]c3c2CN(C(=O)c2cc(C)n(C)n2)CC3)c1`, the INHIBITION is recorded as 36.6%.
Then `Cc1ccc(C2COCCN2C(=O)c2ccsc2)o1` (stereo not given), with 3.77%; and `O=C1COC2(CCN(Cc3cccs3)CC2)CN1c1cncnc1`, with 67%; and `CN(Cc1cccnc1)[C@@H]1CN(C(=O)c2ccco2)[C@@H]2CCCO[C@H]12`, with 3.17%.
Then `O=C(O)C1c2nc[nH]c2CCN1Cc1ccccc1-c1ccccc1` (stereo not given), with 12.7%.
Then `CNc1ccnc(NCCSc2nccn2C)n1`, with 44.3%; and `COc1cc(N(C)CCCn2nc(C)cc2C)ncn1`, with 14.3%; and `CCCS(=O)(=O)NC(C)c1cccc(-n2cccn2)c1` (stereo not given), with 29.3%.
Consider `O=c1n(CCNCc2ccc(-c3ccccc3)cc2)nc2ccccn12`, for which the INHIBITION was 35.7%.
Then `O=C(Nc1cncc(Br)c1O)c1ccon1`, with 83.2%.
Under `O=C(c1cc(-c2cccs2)cs1)N1CCSCC1` stands -61.1%.
Under `O=C(NCCN1CCOCC1)C1=NOC2(CCN(Cc3nccs3)C2)C1` (stereo not given) stands 41.6%; under `COc1ccccc1CN(Cc1cccs1)S(=O)(=O)N(C)C(C)C`, 67.5%; under `CCc1sc(-c2nnc(CNCCn3cc(C)cn3)o2)cc1C`, 30.8%.
Regarding `O=C(c1ccncc1)N1CCC(Cc2cnc3[nH]ccc3c2)CC1`, the INHIBITION came to 33.7%.
Under `CC(C)OC[C@H]1CCC[C@]12CN(S(=O)(=O)c1cccs1)CCO2` stands 45.2%; under `CCCn1c(NC(=O)CNC(=O)OCC)nc2ccccc21`, -3.74%.
